Publication PMC4336329 (PLoS ONE, 2015)
Among all 310,000 compounds or so, about 14,000 (4.5%) showed an effect of 50% or more. The effect is printed as a negative number. Many of the other results were omitted from the sample, so strong results are more common in it than they were.

The molecules below were run against human ether-à-go-go-related gene (hERG) potassium channel (human, UniProt Q12809) (assay: primary screen, population patch clamp on CHO cells stably expressing hERG; higher = less effect of the substance).
Procedure: Briefly, Chinese hamster ovary (CHO) cells stably expressing the hERG channel were dislodged from tissue culture flasks and dispensed into PPC plates. […] During the recording, background leak currents were estimated by a 100 ms step to -80 mV from an initial holding potential of -70 mV and subtracted from the subsequent current measurement. The campaign was conducted in two phases using slight differences in recording protocol. In the first phase, the initial voltage pulse used a 100 ms step to -30 mV from a holding potential of -70 mV, a 2 s conditioning step to +25 mV, and a 2 s test step to -30 mV. During the second phase of the screen, the potential during the conditioning step was raised to +45 mV. In both phases of the campaign, a secondary voltage pulse was applied using the same parameters as the second phase initial pulse. The initial and secondary pulses were applied in the absence of compound, and upon application of 1 μM and 10 μM test concentrations. […]
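Further: peak tail current of the secondary pulse compared with the same well before compound.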

human ether-à-go-go-related gene (hERG) potassium channel, sequence (Q12809 whole entry, looked up): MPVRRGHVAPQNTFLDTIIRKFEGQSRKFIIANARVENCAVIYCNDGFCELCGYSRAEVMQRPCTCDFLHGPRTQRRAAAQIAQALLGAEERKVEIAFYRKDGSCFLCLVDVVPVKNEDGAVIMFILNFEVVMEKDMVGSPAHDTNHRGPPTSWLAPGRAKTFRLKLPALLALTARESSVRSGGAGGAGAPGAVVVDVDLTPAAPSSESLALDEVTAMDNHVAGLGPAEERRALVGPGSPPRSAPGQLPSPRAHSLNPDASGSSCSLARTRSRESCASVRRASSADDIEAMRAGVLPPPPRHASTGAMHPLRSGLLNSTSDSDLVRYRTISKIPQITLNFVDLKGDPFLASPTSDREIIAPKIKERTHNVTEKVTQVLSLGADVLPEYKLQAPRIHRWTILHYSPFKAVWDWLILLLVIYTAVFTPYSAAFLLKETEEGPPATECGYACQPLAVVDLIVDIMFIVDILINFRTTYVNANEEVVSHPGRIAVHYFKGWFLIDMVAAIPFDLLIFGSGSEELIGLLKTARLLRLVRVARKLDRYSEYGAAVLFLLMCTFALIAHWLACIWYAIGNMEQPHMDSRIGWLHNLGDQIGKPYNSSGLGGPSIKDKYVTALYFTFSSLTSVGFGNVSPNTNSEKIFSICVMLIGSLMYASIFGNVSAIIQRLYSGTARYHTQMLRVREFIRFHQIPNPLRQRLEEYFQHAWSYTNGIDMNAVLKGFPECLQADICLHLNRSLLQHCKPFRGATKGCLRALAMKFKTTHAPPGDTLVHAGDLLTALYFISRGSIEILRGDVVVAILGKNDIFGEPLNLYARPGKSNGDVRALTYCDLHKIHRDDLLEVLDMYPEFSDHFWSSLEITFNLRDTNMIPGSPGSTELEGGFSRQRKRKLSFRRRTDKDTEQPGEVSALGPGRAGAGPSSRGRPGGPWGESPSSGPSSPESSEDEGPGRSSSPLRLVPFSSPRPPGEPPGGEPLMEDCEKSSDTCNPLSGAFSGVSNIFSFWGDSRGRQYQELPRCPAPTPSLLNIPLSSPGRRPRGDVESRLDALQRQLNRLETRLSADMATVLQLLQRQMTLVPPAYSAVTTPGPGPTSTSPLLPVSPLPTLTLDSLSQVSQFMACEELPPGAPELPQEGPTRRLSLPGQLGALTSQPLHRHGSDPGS

Row | Structure (SMILES) | hERG current change (%, negative = inhibition) at 10uM
1 | Cc1ccc(N(Cc2ccccc2)C(=O)c2cccc(S(=O)(=O)N3CCN(C)CC3)c2)cc1 | -52.7%
2 | N#C/C(=C\c1ccc(O)c(O)c1)C(=O)NCCCc1ccccc1 | -1.59%
3 | O=C(NCc1ccco1)C(=O)c1cn(CC(=O)N2CCCCC2)c2ccccc12 | 19.3%
4 | COc1cccc(C(=O)NC2CC3CCCC(C2)N3CC(=O)Nc2ccccc2C(F)(F)F)c1 (stereo not shown) | 15.8%
5 | O=C(CCS(=O)(=O)c1ccc(Br)cc1)N1CCN(c2ccc(F)cc2)CC1 | -66.3%
6 | CCC(C(=O)N1CCN(c2ncccn2)CC1)c1ccccc1 (stereo not shown) | -0.742%
7 | CN1CC(C(=O)c2cccs2)C(c2ccc(Cl)cc2)C1 (stereo not shown) | -49.2%
8 | COc1ccc(NC(=O)N2CCN(c3ccc([N+](=O)[O-])cc3)CC2)cc1 | -36.9%
9 | COc1cc(CNC2CCCC2)cc(Cl)c1OCc1ccccc1Cl.Cl | -30%
10 | CCC1CCCCN1C(=O)CSc1nnc(-c2ccco2)o1 (stereo not shown) | 4.11%
11 | COC(=O)c1coc(-c2ccc(C)cc2)c1C(=O)OC | 1.6%
12 | CCc1ccc(NS(=O)(=O)c2cc3[nH]c(=O)c(=O)[nH]c3cc2C)cc1 | 9.15%
13 | COc1ccccc1CN1CCN(C(=O)COc2ccc3ccccc3c2)CC1 | -36%
14 | Cc1cc(NC(=O)c2cccnc2)ccc1NC(=O)c1cc2ccccc2o1 | 11.1%
15 | Cc1cc(C)cc(NC(=O)CSc2nnc(-c3cc(C)[nH]n3)n2N)c1 | 12.5%
16 | O=C(O)/C=C/c1cnc2ccccc2c1 | 19.1%
17 | Cc1ccc(-c2nc(CS(=O)(=O)CC(=O)N3CCc4ccccc4C3)c(C)o2)cc1 | -16%
18 | CN(CC(=O)Nc1ccc(F)c(F)c1F)C(=O)CC1OC(=O)c2ccccc21 (stereo not shown) | -27.6%
19 | COc1ccc(C(=O)C2CCCN(C3CSCCSC3)C2)c(OC)c1 (stereo not shown) | -43.6%
20 | CCOC(=O)N1CCc2c(sc3[nH]c(=S)[nH]c(=S)c23)C1 | 13.4%

Row | Structure (SMILES) | hERG current change (%, negative = inhibition) at 10uM
21 | CSCCNC(=O)c1ccc(OC2CCN(CCc3ccccc3)CC2)cc1 | -64.6%
22 | COC(=O)c1[nH]c2ccccc2c1NC(=O)CN1CCCCCC1 | -21.5%
23 | COc1cccc(NC(=O)C2(S(=O)(=O)c3ccc(Cl)cc3)CC2)c1 | -15.9%
24 | CCOc1cccc2sc(N(CCCN(C)C)C(=O)c3ccc(S(=O)(=O)N(C)c4ccccc4)cc3)nc12.Cl | -83.7%
25 | O=C(c1ccco1)N1N=C(c2cccs2)CC1c1cc([N+](=O)[O-])ccc1O (stereo not shown) | 7.51%
26 | Cc1cccc(NC(=S)N2CCN(S(=O)(=O)c3ccc(F)cc3)CC2)c1 | 16.7%
27 | CCC(Oc1ccccc1)C(=O)N1CCC(C(N)=O)CC1 (stereo not shown) | 15.8%
28 | O=C(COc1ccc(Br)cc1)NCc1ccccn1 | -8.53%
29 | COc1ccc(CN2CCC(n3nccc3NC(=O)C3CC3)CC2)cc1O | -58.8%
30 | CSCC(=O)NC1CCCN(C2Cc3ccccc3C2)C1 (stereo not shown) | -5.38%
31 | Cc1cccc(C(=S)N2CCOCC2)n1 | 5.42%
32 | CN1CCN(/N=C/c2nc(-c3ccc(Cl)cc3)n3ccccc23)CC1 | -62.1%
33 | Cc1noc(C)c1CSCC(=O)N1CCN(c2ccc([N+](=O)[O-])cc2)CC1 | -76.8%
34 | C=CCC(=O)N(CC)CC1CCCN(CCc2cccc(F)c2)C1 (stereo not shown) | -54.2%
35 | COc1ccc(C(=O)C(CCCCC(CN(C)C)C(=O)c2ccc(OC)cc2)CN(C)C)cc1.Cl (stereo not shown) | -2.07%
36 | Cc1cc(=O)n(CC(=O)Nc2cc(Cl)ccc2C)c(C(C)C)n1 | -1.59%
37 | Cc1ccccc1C1c2[nH]c3ccccc3c2CCN1CCCn1cccn1 (stereo not shown) | -20.3%
38 | CC(C)Nc1nc(NC(C)C)nc(OCCOC(=O)Nc2ccccc2)n1 | -24.5%
39 | COc1ccc(CCNC(=O)Cn2nc([N+](=O)[O-])c(Br)c2C)cc1OC | -0.503%
40 | OCCN(CCO)c1ncnc2c1sc1nc(N3CCOCC3)c3c(c12)CCCC3 | -13.3%

Row | Structure (SMILES) | hERG current change (%, negative = inhibition) at 10uM
41 | O=C(C1=C[C@H](c2ccc(C(F)(F)F)cc2)C[C@H](OCc2ccc(CO)cc2)O1)N1CCCCCCC1 | -17.7%
42 | CC1CCN(S(=O)(=O)c2ccc3[nH]c(=O)[nH]c3c2)CC1 | -3.58%
43 | O=C(O)CCn1cc(/C=C2\NC(=S)N(c3ccccc3)C2=O)c(-c2ccc(Br)cc2)n1 | 30.1%
44 | O=c1cc(CN2CCN(Cc3ccccc3)CC2)c2ccc(O)c(O)c2o1 | -65.8%
45 | O=C1N=C(N2CCCC2C(=O)O)S/C1=C\c1ccco1 (stereo not shown) | 35%
46 | CN(Cc1ccccc1)S(=O)(=O)c1ccc(NS(=O)(=O)Cc2ccccc2)cc1 | 0.139%
47 | Cc1ccc(S(=O)(=O)n2[nH]c(=O)cc2NC(=O)c2cccs2)cc1 | -0.667%
48 | CCCCn1c(SCC(=O)N2CCC(C(=O)OCC)CC2)nc2cc(S(N)(=O)=O)ccc21 | -70.7%
49 | CCn1c(CNC(=O)c2ccc(OC)c(OC)c2)nnc1SCC(=O)Nc1ccccc1 | -21.5%
50 | Cc1cc(C(=O)CCl)c(C)n1CCc1ccc(F)cc1 | 27.2%
51 | COc1ccc(CNC(=O)c2c(C)nc3ccccn23)cc1 | -12.1%
52 | Cl.O=C1CC[C@@]2(O)[C@H]3Cc4ccc(O)c5c4[C@@]2(CCN3CC2CC2)[C@H]1O5 | 0.91%
53 | O=Cc1ccc2noc(-c3ccc(Cl)cc3)c2c1 | -1.22%
54 | O=C(CNC(=O)c1ccco1)N/N=C/c1ccc(O)c([N+](=O)[O-])c1 | 29.1%
55 | COc1ccccc1NC(=O)N(Cc1ccco1)Cc1cc2ccc(C)c(C)c2[nH]c1=O | 8.85%
56 | Cl.OC(COc1ccc(Br)cc1)CN1CCCC1 (stereo not shown) | -24.3%
57 | Cc1ccccc1NS(=O)(=O)c1ccc2[nH]cc(C(=O)NCCCN3CCOCC3)c(=O)c2c1 | 14.5%
58 | CCCc1nc2c(C)ccc(C)c2c(N)c1CC | -62.5%
